Laboratory results published in the supplement of paper PMC10849652.
About 8,800 targets were measured; listed, in parts, are those with a hit and a random draw of the rest. About 0.5% of all pairs of compound and target were hits.

Assays:
Assay in all cases: log2 fold change, soluble protein after heating vs DMSO (PISA); higher = thermal stabilisation; K562 lysate, 10 uM; active = over 0.2 and 3.5 SD of the protein, either way, in both replicates (recomputed)
ibrutinib = compound: C=CC(=O)N1CCC[C@@H](n2nc(-c3ccc(Oc4ccccc4)cc3)c3c(N)ncnc32)C1 [ibrutinib]
Summary of the method: (§1)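 Soluble protein was defined as the supernatant remaining after 21,000xg for 90 min, following pooling of heated aliquots and adjustment to 0.5% NP-40 at 4°C. Before that, crude K562 extract at 1 mg/mL protein in PBS pH 7.4 with 1 mM MgCl2 was treated with 10 μM compound for 30 min and heated for 3 min across 48°C-58°C. Quantification used TMTpro 16plex LC-MS/MS with channel sums equalised, and values are log-two fold changes in thermal stability relative to solvent controls from duplicates.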

[1] = compound: CC(=O)c1cnc2ccc(-c3cc(Cl)c(O)c(Cl)c3)nc2c1N[C@H]1CC[C@H](CN(C)C)CC1
Summary of the method: as §1

ralimetinib = compound: CC(C)(C)Cn1c(N)nc2ccc(-c3[nH]c(C(C)(C)C)nc3-c3ccc(F)cc3)nc21 [ralimetinib]
Summary of the method: as §1

[2] = compound: CC(C)(O)CC(=O)NCCn1ccc2ncnc(Nc3ccc(Oc4cccc(C(F)(F)F)c4)c(Cl)c3)c21
Summary of the method: as §1

[3] = compound: CC(C)C1=C2N=C(C=C(N2N=C1)NCC3=CC=CC=C3)NCCCCCCN
Summary of the method: as §1

[4] = compound: CC1=C(C(CC(=O)N1)C2=CC=C(C=C2)C(F)(F)F)C(=O)NC3=C(C=C4C(=C3)C=NN4)F
Summary of the method: as §1

[5] = compound: CC1=C(C2=C(C=C1)C(=O)C3=CC=CC=C3N2CCCN)C
Summary of the method: as §1

[6] = compound: CC1=C(C=C(C=C1)NC(=O)C2=CC(=CC=C2)C(C)(C)C#N)NC3=CC4=C(C=C3)N=CN(C4=O)C
Summary of the method: as §1

[7] = compound: CC1=C(C=C(C=C1)NC(=O)C2=CC(=CC=C2)N(C)C)NC(=O)C3=CC=C(C=C3)O
Summary of the method: as §1

[8] = compound: CC1=CC=C(C=C1)SC2=C3C=C(SC3=CN=C2)C(=O)N
Summary of the method: as §1

vemurafenib = compound: CCCS(=O)(=O)Nc1ccc(F)c(C(=O)c2c[nH]c3ncc(-c4ccc(Cl)cc4)cc23)c1F [vemurafenib]
Summary of the method: as §1

[9] = compound: CCCS(=O)(=O)Nc1ccc(F)c(C(=O)c2c[nH]c3ncc(Cl)cc23)c1F
Summary of the method: as §1

barasertib = compound: CCN(CCCOc1ccc2c(Nc3cc(CC(=O)Nc4cccc(F)c4)[nH]n3)ncnc2c1)CCOP(=O)(O)O [barasertib]
Summary of the method: as §1

[10] = compound: CC[C@@H]1C(=O)N(C)c2cnc(Nc3ccc(C(=O)NC4CCN(C)CC4)cc3OC)nc2N1C1CCCC1
Summary of the method: as §1

volasertib = compound: CC[C@@H]1C(=O)N(C)c2cnc(Nc3ccc(C(=O)N[C@H]4CC[C@H](N5CCN(CC6CC6)CC5)CC4)cc3OC)nc2N1C(C)C [volasertib]
Summary of the method: as §1

[11] = compound: CCn1c(C(=O)N(C2CC2)C2CC2)cc2c3c(ncn3C)c(Nc3cc(C)n(C)n3)nc21
Summary of the method: as §1

[12] = compound: CCn1cc(-c2ccnc3[nH]c(-c4cccc(CN(C)C)c4)cc23)c(-c2ccc(NC(=O)N(C)C)cc2)n1
Summary of the method: as §1

[13] = compound: CN1CCC(CNc2ccc3ncc(-c4cccc(OC(F)(F)F)c4)n3n2)CC1
Summary of the method: as §1

saracatinib = compound: CN1CCN(CCOc2cc(OC3CCOCC3)c3c(Nc4c(Cl)ccc5c4OCO5)ncnc3c2)CC1 [saracatinib]
Summary of the method: as §1

sotrastaurin = compound: CN1CCN(c2nc(C3=C(c4c[nH]c5ccccc45)C(=O)NC3=O)c3ccccc3n2)CC1 [sotrastaurin]
Summary of the method: as §1

Measured: log2 fold change

USP9X (UniProt Q93008)
Chain of UniProt Q93008 (Q93008 whole entry, looked up): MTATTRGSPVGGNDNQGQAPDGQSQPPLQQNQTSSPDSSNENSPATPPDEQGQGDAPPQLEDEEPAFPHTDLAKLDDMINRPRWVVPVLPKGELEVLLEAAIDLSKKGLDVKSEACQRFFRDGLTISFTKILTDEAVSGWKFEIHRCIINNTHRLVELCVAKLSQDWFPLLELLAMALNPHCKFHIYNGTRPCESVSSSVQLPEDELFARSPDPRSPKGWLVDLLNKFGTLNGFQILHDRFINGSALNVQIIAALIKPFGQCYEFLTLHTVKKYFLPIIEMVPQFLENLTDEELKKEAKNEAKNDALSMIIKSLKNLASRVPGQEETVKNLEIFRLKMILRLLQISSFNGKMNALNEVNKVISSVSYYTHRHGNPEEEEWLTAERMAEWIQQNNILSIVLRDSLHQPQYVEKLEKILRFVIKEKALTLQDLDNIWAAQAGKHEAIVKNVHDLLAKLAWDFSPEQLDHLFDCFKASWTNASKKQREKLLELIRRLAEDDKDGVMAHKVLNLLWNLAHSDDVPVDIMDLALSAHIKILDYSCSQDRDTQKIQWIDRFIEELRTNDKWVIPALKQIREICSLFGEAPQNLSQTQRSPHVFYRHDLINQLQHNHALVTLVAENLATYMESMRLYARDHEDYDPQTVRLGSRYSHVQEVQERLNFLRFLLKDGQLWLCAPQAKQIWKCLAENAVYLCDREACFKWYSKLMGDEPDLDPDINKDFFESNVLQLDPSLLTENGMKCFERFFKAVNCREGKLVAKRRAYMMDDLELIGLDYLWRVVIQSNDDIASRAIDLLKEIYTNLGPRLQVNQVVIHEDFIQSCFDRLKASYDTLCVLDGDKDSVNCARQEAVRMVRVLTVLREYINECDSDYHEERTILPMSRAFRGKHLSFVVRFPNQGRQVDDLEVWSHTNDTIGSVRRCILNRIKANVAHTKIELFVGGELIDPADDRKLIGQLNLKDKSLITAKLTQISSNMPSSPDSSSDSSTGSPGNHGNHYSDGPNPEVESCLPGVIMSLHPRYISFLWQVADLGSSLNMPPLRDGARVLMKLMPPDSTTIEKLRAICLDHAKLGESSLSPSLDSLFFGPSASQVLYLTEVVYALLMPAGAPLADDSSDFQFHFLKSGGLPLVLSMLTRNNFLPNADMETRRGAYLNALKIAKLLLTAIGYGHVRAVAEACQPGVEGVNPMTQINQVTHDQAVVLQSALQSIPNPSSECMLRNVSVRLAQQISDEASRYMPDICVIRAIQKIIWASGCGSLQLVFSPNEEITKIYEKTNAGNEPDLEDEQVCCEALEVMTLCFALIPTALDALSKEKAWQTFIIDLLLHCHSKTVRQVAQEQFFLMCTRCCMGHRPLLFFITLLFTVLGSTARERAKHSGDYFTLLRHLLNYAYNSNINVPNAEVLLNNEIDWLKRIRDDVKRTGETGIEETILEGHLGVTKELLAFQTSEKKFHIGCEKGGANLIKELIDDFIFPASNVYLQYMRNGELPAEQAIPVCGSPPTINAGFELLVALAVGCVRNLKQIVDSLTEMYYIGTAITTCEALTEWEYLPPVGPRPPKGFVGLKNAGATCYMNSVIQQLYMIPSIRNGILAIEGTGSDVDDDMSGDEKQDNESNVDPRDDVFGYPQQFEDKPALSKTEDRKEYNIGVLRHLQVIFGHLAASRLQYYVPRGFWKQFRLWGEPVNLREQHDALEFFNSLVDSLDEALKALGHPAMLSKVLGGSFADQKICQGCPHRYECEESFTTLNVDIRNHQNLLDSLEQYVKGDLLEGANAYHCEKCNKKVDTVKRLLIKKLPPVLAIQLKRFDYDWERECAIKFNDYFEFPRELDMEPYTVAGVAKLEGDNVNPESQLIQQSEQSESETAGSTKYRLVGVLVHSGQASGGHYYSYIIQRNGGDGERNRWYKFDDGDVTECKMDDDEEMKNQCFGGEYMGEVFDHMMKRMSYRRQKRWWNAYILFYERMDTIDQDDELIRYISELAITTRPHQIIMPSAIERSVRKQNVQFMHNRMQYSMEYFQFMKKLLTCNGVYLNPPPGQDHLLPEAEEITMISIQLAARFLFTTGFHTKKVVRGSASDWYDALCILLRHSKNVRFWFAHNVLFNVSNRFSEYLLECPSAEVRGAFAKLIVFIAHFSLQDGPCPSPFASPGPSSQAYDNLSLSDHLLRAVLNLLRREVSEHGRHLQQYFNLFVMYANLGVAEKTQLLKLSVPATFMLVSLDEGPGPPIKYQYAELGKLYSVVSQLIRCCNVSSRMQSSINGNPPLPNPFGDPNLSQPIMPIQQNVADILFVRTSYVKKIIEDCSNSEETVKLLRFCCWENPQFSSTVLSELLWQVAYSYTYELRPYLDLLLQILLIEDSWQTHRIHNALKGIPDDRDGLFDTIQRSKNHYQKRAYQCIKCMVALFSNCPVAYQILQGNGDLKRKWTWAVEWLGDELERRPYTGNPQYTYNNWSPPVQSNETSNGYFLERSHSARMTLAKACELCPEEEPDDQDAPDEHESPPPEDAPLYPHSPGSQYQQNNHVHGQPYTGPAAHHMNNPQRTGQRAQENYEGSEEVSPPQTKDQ
inactive: ibrutinib -0.003 | [1] 0.001 | ralimetinib 0.025 | [2] -0.024 | [3] -0.032 | [4] -0.008 | [5] 0.009 | [6] -0.021 | [7] 0.043 | [8] 0.011 | vemurafenib -0.013 | [9] 0.014 | barasertib 0.038 | [10] -0.065 | volasertib -0.053 | [11] 0.033 | [12] -0.042 | [13] -0.036 | saracatinib 0.03 | sotrastaurin 0.007

XPO5 (UniProt Q9HAV4)
inactive: ibrutinib -0.041 | [1] 0.003 | ralimetinib 0 | [2] -0.043 | [3] -0.039 | [4] -0.014 | [5] -0.01 | [6] -0.004 | [7] 0.043 | [8] -0.01 | vemurafenib -0.006 | [9] 0.005 | barasertib 0.022 | [10] -0.028 | volasertib -0.062 | [11] 0.027 | [12] -0.043 | [13] -0.041 | saracatinib 0.011 | sotrastaurin 0.007

WDR77 (UniProt Q9BQA1)
Chain of UniProt Q9BQA1 (Q9BQA1 whole entry, looked up): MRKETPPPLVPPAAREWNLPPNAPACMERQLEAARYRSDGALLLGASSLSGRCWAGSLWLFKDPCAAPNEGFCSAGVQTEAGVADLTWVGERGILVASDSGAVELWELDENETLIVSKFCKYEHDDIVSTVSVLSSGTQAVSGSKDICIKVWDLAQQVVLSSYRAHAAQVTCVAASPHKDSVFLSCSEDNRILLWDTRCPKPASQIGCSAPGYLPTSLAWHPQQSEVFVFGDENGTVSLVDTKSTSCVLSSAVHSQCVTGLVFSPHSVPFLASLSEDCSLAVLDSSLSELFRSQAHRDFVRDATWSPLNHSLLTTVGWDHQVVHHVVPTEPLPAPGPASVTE
inactive: ibrutinib 0.016 | [1] 0.022 | ralimetinib 0.031 | [2] 0.024 | [3] -0.012 | [4] -0.022 | [5] -0.004 | [6] 0.007 | [7] -0.01 | [8] 0.032 | vemurafenib -0.095 | [9] -0.012 | barasertib -0.045 | [10] -0.029 | volasertib 0.004 | [11] 0.022 | [12] -0.004 | [13] 0.011 | saracatinib -0.032 | sotrastaurin 0.001

VAV1 (UniProt P15498)
inactive: ibrutinib -0.057 | [1] 0.054 | ralimetinib 0.083 | [2] -0.042 | [3] 0.009 | [4] -0.004 | [5] -0.034 | [6] -0.078 | [7] 0.046 | [8] 0.082 | vemurafenib 0.032 | [9] -0.017 | barasertib 0.022 | [10] -0.041 | volasertib -0.002 | [11] -0.041 | [12] -0.114 | [13] 0.035 | saracatinib -0.011 | sotrastaurin -0.021

ZMYND8 isoform 19 (UniProt Q9ULU4)
Chain of UniProt Q9ULU4 (Q9ULU4 whole entry, looked up): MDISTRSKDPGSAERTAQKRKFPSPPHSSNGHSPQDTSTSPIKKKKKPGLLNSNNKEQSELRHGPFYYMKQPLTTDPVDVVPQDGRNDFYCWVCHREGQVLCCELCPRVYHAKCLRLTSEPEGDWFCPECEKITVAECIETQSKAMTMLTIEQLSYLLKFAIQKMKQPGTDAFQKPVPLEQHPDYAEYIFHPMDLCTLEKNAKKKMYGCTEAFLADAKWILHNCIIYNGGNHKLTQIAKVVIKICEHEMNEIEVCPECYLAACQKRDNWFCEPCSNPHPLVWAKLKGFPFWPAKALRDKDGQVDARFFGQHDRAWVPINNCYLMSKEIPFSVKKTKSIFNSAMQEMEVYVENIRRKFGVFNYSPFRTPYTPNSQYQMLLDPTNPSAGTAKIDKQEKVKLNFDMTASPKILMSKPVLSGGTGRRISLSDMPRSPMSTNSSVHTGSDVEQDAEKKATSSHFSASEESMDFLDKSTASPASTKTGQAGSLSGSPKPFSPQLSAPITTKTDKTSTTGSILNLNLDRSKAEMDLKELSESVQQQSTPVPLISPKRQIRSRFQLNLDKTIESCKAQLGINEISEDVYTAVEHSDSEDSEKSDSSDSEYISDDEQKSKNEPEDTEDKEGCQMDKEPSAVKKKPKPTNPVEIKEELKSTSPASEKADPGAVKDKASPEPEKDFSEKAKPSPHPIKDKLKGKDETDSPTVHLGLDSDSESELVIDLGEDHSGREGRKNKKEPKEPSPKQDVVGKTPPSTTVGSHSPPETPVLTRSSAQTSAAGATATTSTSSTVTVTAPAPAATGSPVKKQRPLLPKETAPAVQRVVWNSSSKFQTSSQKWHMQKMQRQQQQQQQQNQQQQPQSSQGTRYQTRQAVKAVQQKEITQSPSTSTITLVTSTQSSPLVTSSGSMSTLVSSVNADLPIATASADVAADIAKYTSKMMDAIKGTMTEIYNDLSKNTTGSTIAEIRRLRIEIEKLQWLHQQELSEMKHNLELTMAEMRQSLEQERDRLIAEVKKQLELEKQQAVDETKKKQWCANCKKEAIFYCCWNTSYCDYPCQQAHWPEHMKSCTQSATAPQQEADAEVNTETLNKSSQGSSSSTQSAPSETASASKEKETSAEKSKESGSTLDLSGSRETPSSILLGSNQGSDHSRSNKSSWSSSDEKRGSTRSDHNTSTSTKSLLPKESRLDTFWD
inactive: ibrutinib 0.111 | [1] -0.02 | ralimetinib 0.047 | [2] 0.007 | [3] 0.002 | [4] 0.007 | [5] 0.027 | [6] 0.02 | [7] 0.011 | [8] 0.037 | vemurafenib 0.061 | [9] 0.071 | barasertib 0.012 | [10] 0.016 | volasertib -0.025 | [11] -0.015 | [12] -0.127 | [13] 0.037 | saracatinib -0.01 | sotrastaurin 0.019

UTP18 (UniProt Q9Y5J1)
Chain of UniProt Q9Y5J1 (Q9Y5J1 whole entry, looked up): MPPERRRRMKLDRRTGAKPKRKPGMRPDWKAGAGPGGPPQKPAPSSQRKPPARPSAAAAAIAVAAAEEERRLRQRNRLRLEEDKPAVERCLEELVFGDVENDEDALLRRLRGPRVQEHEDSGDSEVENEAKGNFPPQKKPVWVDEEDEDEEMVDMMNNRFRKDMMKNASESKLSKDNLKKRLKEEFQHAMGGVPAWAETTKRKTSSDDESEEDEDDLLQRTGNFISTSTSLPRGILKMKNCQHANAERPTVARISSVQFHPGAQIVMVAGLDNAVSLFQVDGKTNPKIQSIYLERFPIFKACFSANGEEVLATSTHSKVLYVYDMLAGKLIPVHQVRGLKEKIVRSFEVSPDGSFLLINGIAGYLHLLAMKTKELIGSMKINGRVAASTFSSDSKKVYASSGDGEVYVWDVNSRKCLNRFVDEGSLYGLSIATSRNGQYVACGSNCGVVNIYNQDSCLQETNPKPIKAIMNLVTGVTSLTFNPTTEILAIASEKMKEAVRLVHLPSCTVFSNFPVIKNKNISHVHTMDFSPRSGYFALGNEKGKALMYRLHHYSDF
inactive: ibrutinib 0.125 | [1] -0.031 | ralimetinib 0.002 | [2] -0.017 | [3] 0.033 | [4] 0.057 | [5] -0.085 | [6] -0.017 | [7] 0.028 | [8] 0.023 | vemurafenib -0.011 | [9] 0.067 | barasertib -0.036 | [10] 0.057 | volasertib -0.069 | [11] 0.024 | [12] -0.004 | [13] -0.042 | saracatinib 0.031 | sotrastaurin 0.012

YRDC (UniProt Q86U90)
Chain of UniProt Q86U90 (Q86U90 whole entry, looked up): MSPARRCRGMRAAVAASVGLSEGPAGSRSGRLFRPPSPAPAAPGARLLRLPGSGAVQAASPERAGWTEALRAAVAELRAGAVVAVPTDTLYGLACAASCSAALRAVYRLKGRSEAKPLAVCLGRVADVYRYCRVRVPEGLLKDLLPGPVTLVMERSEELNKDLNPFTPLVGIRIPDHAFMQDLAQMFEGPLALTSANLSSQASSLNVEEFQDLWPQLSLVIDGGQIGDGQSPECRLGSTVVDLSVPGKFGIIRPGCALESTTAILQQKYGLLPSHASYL
inactive: ibrutinib 0.01 | [1] -0.002 | ralimetinib 0.025 | [2] -0.012 | [3] 0.027 | [4] -0.006 | [5] -0.015 | [6] 0.021 | [7] 0.007 | [8] 0.008 | vemurafenib 0.03 | [9] 0.093 | barasertib 0.019 | [10] 0.04 | volasertib -0.005 | [11] -0.045 | [12] -0.019 | [13] 0.089 | saracatinib -0.043 | sotrastaurin -0.002

ZMYM4 (UniProt Q5VZL5)
inactive: ibrutinib -0.079 | [1] -0.004 | ralimetinib 0.055 | [2] -0.025 | [3] 0.051 | [4] 0.026 | [5] -0.089 | [6] -0.011 | [7] -0.012 | [8] -0.001 | vemurafenib 0.008 | [9] 0.003 | barasertib 0.126 | [10] 0.013 | volasertib 0.041 | [11] 0.033 | [12] 0.013 | [13] 0.029 | saracatinib 0.023 | sotrastaurin 0.043
